We go through 13 compounds from PubChem BioAssay (NCATS).

Results filed as inconclusive are left out. The source made the active and inactive calls. Calls follow the shape of the full dose curve. Bridge positions count the residues as written; N and C are the ends. Peptide text beside a SMILES is read from it.

Assay [1] in a line: Primary qHTS for Huh7 cytotoxicity: counterscreen for inhibitors of MERS-S pseudotyped particle cell entry (AID 1479147). As to activity change, negative = cytotoxicity: % is scaled to controls: 0 for no effect and ±100 for the full control effect. The conditions noted are these: outcome: dose series up to 57.1 µM unless noted.
Assay [2] is described as follows: Primary qHTS for inhibitors of MERS-S pseudo-typed particle cell entry (AID 1479149). Also: nearly all actives have a fitted effect of over 60% in size. As to activity change, negative = inhibition: % is scaled to controls: 0 for no effect and ±100 for the full control effect. The conditions noted are these: outcome: dose series up to 57.1 µM unless noted. (In general: qHTS replaces the single test concentration by a dilution series.)
Assay [3] can be described thus: Primary qHTS for Vero E6 cytotoxicity: counterscreen for inhibitors of SARS-S pseudo-typed particle cell entry (AID 1479150). As to activity change, negative = cytotoxicity: % is scaled to controls: 0 for no effect and ±100 for the full control effect. The conditions noted are these: outcome: dose series up to 57.1 µM unless noted.
A short description of assay [4]: Cytotoxicity counterscreen for inhibitors of SARS-CoV-2 cell entry (AID 1645845). Also: nearly all actives have a fitted effect of over 50% in size. As to activity change, negative = cytotoxicity: % is scaled to controls: 0 for no effect and ±100 for the full control effect. The note with it: outcome: dose series up to 57.1 µM unless noted. Put shortly:
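HEK293-ACE2 cells (Expi293F stably expressing human ACE2) seeded overnight, then compound for 1 h plus 48 h at 37C. Viability as ATP content by luminescence; normalized to wells with cells and media-only wells.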
Background: A counterscreen serves to expose hits that act by an unwanted route or on another target.

Assay [5] in a line: Primary qHTS to identify inhibitors of SARS-CoV-2 cell entry (AID 1645846). Also: nearly all actives have a fitted effect of over 45% in size. The note with it: SARS-CoV-2 pseudovirus cell entry assay, luminescence; activity change, negative = inhibition: at 57.1 µM (top of the series) unless noted. In short, it runs like this:
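Entry measured by luciferase signal 48 h after adding SARS-CoV-2-S pseudotyped MLV particles to HEK293-ACE2 cells preincubated 1 h with compounds. Normalisation: bald particles and spike particles.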

`N[C@@H](C(=O)N[C@@H]1C(=O)N2C(C(=O)O)=C(Cl)CC[C@H]12)c1ccccc1`: the Potency entry in assay [1], in assay [2], in assay [3] and in assay [4] was “inactive” in each case. Further, the activity change, negative = inhibition in assay [5] is -20.1%.
Consider `O=C(O)c1cc2ccccc2c(Cc2c(O)c(C(=O)O)cc3ccccc23)c1O`, for which the Potency entry in assay [1], in assay [2], in assay [3], in assay [4] and in assay [5] was “inactive” throughout.
Consider `COC1=C(C(=O)O)N2C(=O)[C@@H](NC(=O)[C@H](N)C3=CCC=CC3)[C@H]2SC1`, for which the Potency result in assay [1], in assay [2], in assay [3] and in assay [4] was “inactive” in each case. Besides, in assay [5], the activity change, negative = inhibition was -17.7%.
`C[C@@H]1NC(=O)[C@@H]2CCCN2C(=O)[C@H](CC(N)=O)NC(=O)[C@@H]2CSSC[C@H](N)C(=O)N[C@H]3CSSC[C@H](NC1=O)C(=O)N[C@@H]([C@@H](C)O)C(=O)NCC(=O)N[C@H](C(=O)N[C@@H](Cc1ccc(O)cc1)C(=O)O)CSSC[C@H](NC(=O)[C@H](Cc1ccc(O)cc1)NC(=O)[C@H](CCC(=O)O)NC3=O)C(=O)N2` (H-CCEYCCNPACTGCY-OH; disulfide 1-6, 2-10, 5-13): the Potency entry in assay [1], in assay [2], in assay [3] and in assay [4] was “inactive” each time. For the same compound, the activity change, negative = inhibition in assay [5] is -24.4% [at 27.1 µM].
In the case of `Cc1cccc(C)c1N(CCCc1cccnc1)C(=O)C(C)N` (stereo not given), the Potency entry in assay [1], in assay [2], in assay [3] and in assay [4] was “inactive” each time. For the same compound, the activity change, negative = inhibition in assay [5] is -18.9%.
Take `Cc1ccccc1-c1cc(N2CCN(C)CC2)ncc1N(C)C(=O)C(C)(C)c1cc(C(F)(F)F)cc(C(F)(F)F)c1`: the Potency result in assay [1], in assay [2], in assay [3] and in assay [4] was “inactive” in each case. Moreover, the activity change, negative = inhibition in assay [5] came to 3.24%.
On to `CCCCCCO[C@@H](C)c1cccc(-c2csc(NC(=O)c3cc(Cl)c(/C=C(\C)C(=O)O)c(Cl)c3)n2)c1OC`, for which the Potency result in assay [1], in assay [2], in assay [3] and in assay [4] was “inactive” in each case. In assay [5], the activity change, negative = inhibition is -33.5%.
Regarding `CCC(=O)O[C@@H]1[C@@H](C)O[C@@H](O[C@H]2[C@H](N(C)C)[C@@H](O)[C@H](O[C@H]3[C@@H](CC=O)C[C@@H](C)[C@@H](OC(C)=O)/C=C/C=C/C[C@@H](C)OC(=O)C[C@@H](OC(=O)CC)[C@@H]3OC)O[C@@H]2C)C[C@]1(C)OC(C)=O`, the Potency entry in assay [1], in assay [2], in assay [3] and in assay [4] was “inactive” in each case. Besides, in assay [5], the activity change, negative = inhibition is -16.2%.
On to `NS(=O)(=O)c1cc2c(cc1Cl)NC(Cc1ccccc1)NS2(=O)=O` (stereo not given), for which the Potency result in assay [1], in assay [2], in assay [3] and in assay [4] was “inactive” throughout. Moreover, in assay [5], the activity change, negative = inhibition was -16.2%.
With `Cc1ccc(S(=O)(=O)O)cc1`, the Potency result in assay [1], in assay [2], in assay [3] and in assay [4] was “inactive” throughout. In addition, in assay [5], the activity change, negative = inhibition is -13.7%.
Turning to `CC(C)(C)CC(C)(C)c1cc(Cc2cc(C(C)(C)CC(C)(C)C)cc(-n3nc4ccccc4n3)c2O)c(O)c(-n2nc3ccccc3n2)c1`, the values for the activity change, negative = cytotoxicity in assay [1] and in assay [3] were 1.83% [at 5.34 µM] (inactive) and -1.1% [at 5.34 µM] (inactive), respectively. Besides, the outcome is “inactive [at 5.34 µM]” in assay [2] and “inactive [at 5.25 µM]” in assay [4]. Moreover, the activity change, negative = inhibition in assay [5] is -28.1% [at 5.25 µM].
Consider `COc1c(O)cc2c(c1O)[C@H]1O[C@@H](CO)[C@H](O)[C@@H](O)[C@@H]1OC2=O`, for which the Potency result in assay [1], in assay [2], in assay [3] and in assay [4] was “inactive” in each case. Also, in assay [5], the activity change, negative = inhibition is -14.9%.
Regarding `FCOC(C(F)(F)F)C(F)(F)F`, the Potency entry in assay [1], in assay [2], in assay [3] and in assay [4] was “inactive” in each case. Further, in assay [5], the activity change, negative = inhibition is -16%.
